Reference: PubChem BioAssay AID686978 (National Center for Advancing Translational Sciences (NCATS), 2013)
The whole screen tested about 420,000 compounds, of which about 64,000 (15%) were called active. About 27% were inconclusive and are not listed. Calls follow the shape of the dose curve; as a rule, active = well fitted inhibition curve with a large enough effect; inconclusive = small, poorly fitted or top-dose-only effect; inactive = flat fitted curve, though single readings scatter. A selection follows.

assay: qHTS for Inhibitors of human tyrosyl-DNA phosphodiesterase 1 (TDP1): qHTS in cells in absence of CPT; settings: DT40 Tdp1-/- hTDP1 cells, no CPT, ATP luminescence, 48 h; activity change, negative = growth inhibition: at 46.2 µM (top of the series); also: nearly all actives have a fitted effect of over 55% in size
Method in brief: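 Stably hTDP1-transfected Tdp1-null chicken DT40 cells were treated with library compounds minus camptothecin and grown for at least 48 hr at 37 °C, after which cellular ATP was quantified by luminescence.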
% is scaled to controls: 0 for no effect and ±100 for the full control effect; potency is read from the fitted curve at half-maximal effect.

| Compound | activity change, negative = growth inhibition | Potency |
| --- | --- | --- |
| O=C(CCNC(=O)Cn1ccc2ccccc2c1=O)NCCC1=CCCCC1 | -1.25% (inactive) |  |
| CCn1nc(C)cc1C(=O)N1CCCC(C(=O)c2cccc(OC)c2)C1 (stereo not given) | -29.3% (inactive) |  |
| CN(Cc1ccccc1)C(=O)c1cn(C)c2ccc(S(=O)(=O)N3CCCCC3)cc2c1=O | 0.261% (inactive) |  |
| CN(C)S(=O)(=O)c1ccc(Oc2ccc(S(=O)(=O)N(C)C)cc2)cc1 |  | 18.4 µM (active) |
| CCN(CC)S(=O)(=O)c1ccc(C(=O)N2CCN(C3=NS(=O)(=O)c4ccccc43)CC2)cc1 | 9.61% (inactive) |  |
| O=C(Nc1ccc2c(c1)[C@@H]1C[C@@H](CC(=O)N3CCCCC3)O[C@@H](CO)[C@@H]1O2)NC1CCCCC1 | -20.2% (inactive) |  |
| CCOC(=O)C1=C(C)Nc2nc3ccccc3n2C1c1cccs1 (stereo not given) | -0.394% (inactive) |  |
| CC(=O)NC(Cc1ccccc1)C(=O)NC1CCN(c2ncccc2[N+](=O)[O-])CC1 (stereo not given) | 8.39% (inactive) |  |
| COc1ccc(Cn2ccnc2SCC(=O)Nc2ccc3c(c2)OCO3)cc1 | -18.2% (inactive) |  |
| COc1ccccc1OCC(O)CN1CCOCC1 (stereo not given) | -2.17% (inactive) |  |
| O=C(O)C1CC=CCC1C(=O)Nc1ccccc1C(=O)N1CCN(c2ccccc2)CC1 (stereo not given) |  | 20.6 µM (active) |
| Cn1c(C(=O)NCCc2ccsc2)cc2c(=O)n(C)c3ccccc3c21 |  | 16.4 µM (active) |
| COc1ccc2c(c1OC)C(=O)OC2Nc1nc(-c2ccccc2)cs1 (stereo not given) |  | 1.84 µM (active) |
| O=C(N/N=C/c1ccc(O)c2ccccc12)c1cccnc1 | -15.7% (inactive) |  |
| CN(C(=O)CN(CCO)CC(=O)N(C)C(C)(C)Cc1ccccc1)C(C)(C)Cc1ccccc1 | -1.77% (inactive) |  |
| Cc1cccc(N(CC(=O)N2CCCC2)S(C)(=O)=O)c1C | -9% (inactive) |  |
| COc1cc(OC)cc(-c2c(C#Cc3ccsc3)c3cc(-c4ccc(SC)cc4)ccc3n2C)c1 | -1.65% (inactive) |  |
| CN(C)NC(=O)C(NC(=O)c1ccc(N)cc1)C12CC3CC(CC(C3)C1)C2 (stereo not given) | 1.51% (inactive) |  |
| Cc1ccc(-n2c(SCC(=O)Nc3ncc(Cl)cc3Cl)nc3ccccc32)cc1 |  | 13 µM (active) |
| COc1ccc2c(c1)CCC/C2=N\OC(=O)c1ccccc1F | -24.6% (inactive) |  |
| Cc1ccc(NC(=O)Nc2cccnc2)cc1 | 6.11% (inactive) |  |
| Cc1ccc2nc(/C(C#N)=C/c3ccc(-c4ccc(C(=O)OC(C)C)cc4)o3)[nH]c2c1 |  | 5.17 µM (active) |
| CCOc1ccc(N/C=C/C(=O)c2ccccc2)cc1 | -23.6% (inactive) |  |
| O=C(COC(=O)c1ccc(O)cc1O)NC(=O)c1ccccc1 | -21.6% (inactive) |  |
| N=C1C(=O)OCC1c1ccccc1NC(=O)CN1CCCCC1 (stereo not given) | -8.68% (inactive) |  |

| Compound | activity change, negative = growth inhibition | Potency |
| --- | --- | --- |
| O=S(=O)(O)c1nc2ccccc2n1Cc1ccc(Cl)cc1 | -10.9% (inactive) |  |
| CN(C)C(CNC(=O)CCCOc1ccccc1)c1ccco1 (stereo not given) | 1.99% (inactive) |  |
| CSc1nc2nc(-c3cccc(C(F)(F)F)c3)ccn2n1 | -24.8% (inactive) |  |
| Cc1ccc(S(=O)(=O)N2[C@@H](c3ccc(Br)cc3)C(C(=O)O)=C[C@H]2CC2CCCC2)cc1 | -12.9% (inactive) |  |
| CC1CC2=C(CC1/C=N/NC(N)=S)C(C)(C)CCC2 (stereo not given) |  | 3.26 µM (active) |
| O=C(Nc1ccccc1C(=O)O)c1ccc(N2C(=O)C3CC=CCC3C2=O)cc1 (stereo not given) | 7.37% (inactive) |  |
| O=C(Nc1ccccc1Cl)O/N=C(/c1ccccc1)c1ccccn1 | -5.77% (inactive) |  |
| CCOC(=O)C1=CN(Cc2ccc(Br)cc2)S(=O)(=O)N(C)C1C (stereo not given) | -29.2% (inactive) |  |
| CSc1ccc(/C=N/N2CCN(Cc3ccccc3Cl)CC2)cc1 | -23.9% (inactive) |  |
| O=C(CSc1c2c(nc3ccc(Cl)cc13)CCCC2)NCc1ccco1 |  | 18.4 µM (active) |
| Cc1ccc(NS(=O)(=O)c2ccc3c(c2)CC(=O)N3)cc1Cl | -18.8% (inactive) |  |
| COc1ccc(C(C#N)Nc2ccccc2C)cc1 (stereo not given) | 8.96% (inactive) |  |
| Cc1sc2ncn(CC(=O)NCCCC(=O)NCc3ccc(F)cc3)c(=O)c2c1C | -8.84% (inactive) |  |
| O=C(CC[C@H]1O[C@@H](n2ccc(=O)[nH]c2=O)[C@H](O)[C@@H]1O)N[C@H](Cc1ccccc1)C(=O)NCCCN1CCCC1=O | 7.45% (inactive) |  |
| Cc1cc(C)c(NC(=O)c2cc3sc(Cl)cc3n2C)c(C)c1 | -14.2% (inactive) |  |
| Cc1cccc(NC(=O)c2cc(N3C(=O)CCC3=O)ccc2Cl)n1 | -0.716% (inactive) |  |
| CC12CN(NC(=O)c3ccc(Cl)cc3)C3(C#N)CC1CCC23C (stereo not given) | -7.9% (inactive) |  |
| COc1ccc(/C(C)=N/NC(=O)c2ccc3nc[nH]c3c2)cc1 | 1.6% (inactive) |  |
| Cc1cc(C)nc(NC(=O)Nc2ccccc2C(F)(F)F)n1 |  | 18.4 µM (active) |
| COC(=O)C1=C(C(=O)OC)[C@@H]2N(C)c3ccccc3[C@@]23C[C@@H](C(=O)OC)N(C(=O)c2ccco2)C3=N1 | -11.6% (inactive) |  |
| CN(NC(=O)c1ccccc1)c1nc2ccccc2nc1C(F)(F)F |  | 7.31 µM (active) |
| Oc1c(Br)cccc1/C=N/Nc1c(F)c(F)c(F)c(F)c1F |  | 20.6 µM (active) |
| CC1CCC2(CC1)NC(=O)N(CC(=O)c1cccn1C)C2=O (stereo not given) | -2.88% (inactive) |  |
| Cc1ccc(C(=O)c2c(NC(=O)c3ccccc3)sc(C)c2C)cc1 |  | 23.1 µM (active) |
| COc1ccc(NC(=O)C(Br)C(C)C)cc1 (stereo not given) | -12.5% (inactive) |  |

| Compound | activity change, negative = growth inhibition | Potency |
| --- | --- | --- |
| CC(C)NS(=O)(=O)c1ccc(NC(=O)c2cccnc2)cc1 | -17.9% (inactive) |  |
| CCCN1C2CCCC1CC(NC(=O)c1cccc(OC)c1)C2 (stereo not given) | -4.33% (inactive) |  |
| CCc1ccc(-c2nn(-c3ccccc3C)cc2C(=O)N2CCN(C3CCS(=O)(=O)C3)CC2)cc1 (stereo not given) | 4.44% (inactive) |  |
| CCCCN(C)C(=O)C1CCN(Cc2ccccn2)CC1 | -10.8% (inactive) |  |
| Cc1cccc(C(=O)Nc2nnc(Cc3c[nH]c4ccccc34)s2)c1 | -23.7% (inactive) |  |
| COc1ccc(/C(C)=N\NC(=O)c2ccc(-c3ccccc3)cc2)c(F)c1 | -7.22% (inactive) |  |
| CC1CC(C)CN(CCCNC(=O)c2csc3c2CCCCC3)C1 (stereo not given) | -2.49% (inactive) |  |
| N/C(=N\S(=O)(=O)c1ccc(Cl)cc1)N1CCOCC1 | -5.51% (inactive) |  |
| O=C(NCc1ccco1)c1ccc(CS(=O)(=O)Cc2ccc(F)cc2)o1 | -24.8% (inactive) |  |
| CC1=NN(c2cccc(Cl)c2)C(=O)C12CC(C)=C(C)CS2 (stereo not given) | -20.8% (inactive) |  |
| COC(=O)C1=C(C)NC(=O)/C1=C/c1ccc(CNS(=O)(=O)c2ccc(C)cc2)o1 | -16.5% (inactive) |  |
| CC(C)NC(=O)Nc1cccc2c1O[C@H](CN(C)S(=O)(=O)c1cccs1)[C@@H](C)CN([C@H](C)CO)C2=O | -28.3% (inactive) |  |
| Cc1ccc2cc(C)c(N3CCC(C)CC3)nc2c1 | -35.6% (inactive) |  |
| CCN(CC(=O)NCc1cccs1)C(=O)c1ccc(OC)c(S(=O)(=O)N2CCOCC2)c1 | -13.2% (inactive) |  |
| Cc1nc(NC(=O)C23CCC(C)(C(=O)O2)C3(C)C)sc1C (stereo not given) | -3.52% (inactive) |  |
| CC1=NN(C(C)C)C(=O)C1 | -12.2% (inactive) |  |
| CCC(=NC1CC(C)(C)NC(C)(C)C1)C1=C(O)CC(C)(C)CC1=O | -5.34% (inactive) |  |
| COC(=O)c1ccc(/C=C2/C(=O)Oc3ccccc32)cc1 | -21.5% (inactive) |  |
| CCOC(=O)N1CCN(C(=O)C2CCN(c3ncnc4c3sc3cccc(F)c34)CC2)CC1 |  | 5.8 µM (active) |
| Cc1ccccc1NC(=O)c1nn(-c2ccc(F)c(F)c2)ccc1=O | 0.98% (inactive) |  |
| COc1ccc(C2NC(=O)N(C)C3=C2C(=O)N(c2ccc(C(=O)O)cc2)C3)cc1 (stereo not given) | -25.2% (inactive) |  |
| O=C(CNC(=O)OCc1ccccc1)Oc1cc2oc(=O)cc(-c3ccccc3)c2cc1Cl |  | 8.2 µM (active) |
| COCC(=O)N=Nc1c(O)[nH]c2ccccc12 | -18.6% (inactive) |  |
| O=C(/C=C/c1c(F)cccc1Cl)Nc1nn[nH]n1 | 1.45% (inactive) |  |
| CCCNC(=O)C1(C)CCN(Cc2ccc(Cl)c(Cl)c2)C1 (stereo not given) |  | 20.6 µM (active) |
